Records with an inconclusive call do not appear. Calls of active or inactive are those of the source. The calls were made as follows: active = hit-call score of the fitted dose curve at least 0.9, where 1 is the maximum; inconclusive = response in the unintended direction; inactive = score below 0.9.

As usually defined, the AC50 is the concentration giving half of the maximal activity seen.

The assay is described as follows: CCTE_Shafer_MEA_dev_AB: CCTE's Alamar Blue Assay for Cytotoxicity in the Neural Network Formation Assay, Shafer Lab (AID 2284083).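 Also: twelve days of exposure from plating with re-dosing on DIV 5 and 9.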 As to the method: CCTE_Shafer_MEA_dev assay is conducted using Axion Biosystems 48 well microelectrode array (MEA) plates and Maestro recording system. Each well of the MEA plate contains a grid of 16 microelectrodes embedded in the culture surface. Electrically active cells, such as neurons, can be cultured over the electrodes, and electrical activity in these cells can be recorded extracellularly. The spontaneous firing of neurons is captured from each electrode on a microsecond timescale providing both temporally and spatially precise data. […] The CCTE_Shafer_MEA_dev assay uses primary cultures of rat cortical neurons. Recordings are made on days post-plating 5, 7, 9 and 12. As these cultures mature over time, neural networks develop functional activity and form cohesive networks in which electrical activity can be highly coordinated. CCTE_Shafer_MEA_dev_AB is 1 of 19 assay components of the CCTE_Shafer_MEA_dev assay. It measures the resazurin reduction using fluorescence.Data from the assay component CCTE_Shafer_MEA_dev_AB was analyzed into 1 assay endpoint. This assay endpoint, CCTE_Shafer_MEA_dev_AB, was analyzed in the positive analysis fitting direction relative to DMSO as the negative control and baseline of activity. Using a type of viability reporter, loss-of-signal activity can be used to understand cell viability.
On the day prior to culture, each well was coated thoroughly with 150 uL of 0.05% polyethyleneimine (PEI, Sigma Cat P3143) in 50 mM HEPES (Sigma Cat H7523) at a pH of 8. The plate was incubated at 37C for one hour. PEI was rinsed out with 500 uL of sterile water three times. Plates were stored at 4C until the day of culture. This culture was plated at a seeding density of 1.5 x 10^5 cells/well on a 48-well MEA plate, prepared as described above. Cells were administered via a 25 uL media/laminin ([…]; Sigma Cat L2020-1MG) drop directly onto the microelectrode array, as adding the cells with the laminin results in better attachment than pre-coating with laminin. After 2 hours, an additional 475 uL of cortical media was added and the cells returned to the incubator. Exposure starts at day 0 of plating and is continued over twelve days of network development until the experiment is terminated. Cells are fed with fresh medium on DIV 5 and 9, following the recordings on those days. The entire volume of media in the well is exchanged and any vehicle or compound treatment is renewed. Complete details are found in OP-NHEERL/ISTD/SBB/TJS/2015-03-r0 (available on request, email shafer.tim@epa.gov). Measurement of the electrical activity is non-invasive, and recordings can be made from the same plate over multiple different days of the culture. In cortical neurons, this allows for the measurement of extracellular action potentials over the period during which networks form in the MEA plate.
Background: The colour change of resazurin is a common sign of viable cells or microbes.
For `O=C(O)C(F)(F)C(F)(F)C(F)(F)C(F)(F)C(F)(F)C(F)(F)C(F)(F)C(F)(F)C(F)(F)C(F)F`, the result was inactive. As to `CC(C)(C)C(=O)CC(=O)C(F)(F)C(F)(F)C(F)(F)F`, the AC50 was 23.9 µM (active). Same read-out and setting: the result for `C=CC(=O)OCC(F)(F)C(F)(F)C(F)(F)C(F)(F)COC(=O)C=C` reads 4.78 µM (active); that for `O=P(O)(O)OCCC(F)(F)C(F)(F)C(F)(F)C(F)(F)C(F)(F)C(F)(F)F`, 24.7 µM (active). For the compound `CC(CCl)OP(=O)(OC(C)CCl)OC(C)CCl` (stereo unspecified), the compound was called inactive. Still for that read-out and setting: then `OCC(F)(F)C(F)(F)C(F)(F)C(F)F`, with “inactive”.

In the case of `FC(F)(F)C(F)(F)C(F)(F)C(F)(F)C(F)(F)CCI`, the half-maximal activity concentration (AC50) is 23.9 µM (active). `OCC(F)(F)C(F)(F)C(F)(F)C(F)(F)C(F)(F)C(F)F`: the result was inactive. For the compound `OCC(F)(F)C(F)(F)C(F)(F)F`, the outcome was inactive. On to `N=C(N)C(F)(F)C(F)(F)C(F)(F)C(F)(F)C(F)(F)C(F)(F)C(F)(F)F`, for which the AC50 was 23.9 µM (active).

As for `OC[C@@H](O)[C@@H](O)[C@H](O)[C@@H](O)CO`, the call was inactive.

(Values after PubChem BioAssay (EPA / NIEHS).)
